Screening results (PubChem)
Shown are actives, neighbours in structure and some others; about 9.6% of the full set was active somewhere.
Ins promoter up: MIN6 insulin promoter up-regulation. MIN6 insulin promoter-GFP reporter, high-content imaging; active compounds read high. z-score at 5 µM. actives 0.3% (n = 190,000). AID 1625;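 active means z-score above 3 at 5 µM with at least 500 cells counted in the well; inconclusive means wells under 500 cells, flagged as cytotoxic or low count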
Lmaj promast: reduces viability of Leishmania major promastigotes; actives 9% (n = 200,000); AID 1063; inhibition, % at 10 µM; resazurin fluorescence viability; in the data active means inhibition above about 50%;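 further: promastigotes grown with compound for 44 hours at 28 °C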
HCT116 PTEN-null: suppresses growth of cells with PTEN deletion. viability, % at 10 µM. AID 827. actives 1.2% (n = 140,000). HCT116 PTEN-null viability, CellTiter-Glo, 60 h; active compounds read low;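 active means viability at or below a set limit, 4 SD under the median of all tested compounds, cut at about 3.7% in these data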;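 further: PTEN knockout HCT116 line with beta catenin targeted HCT116 as companion control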
Autophagy mod: alters autophagy in cells | calls only at 10 µM (by protocol) | actives 0.98% (n = 190,000) | AID 463193 | MEF GFP-LC3 puncta imaging; test concentration mostly 10 µM;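 active means percentage of spot-positive cells more than 3 SD above its plate mean, without a fluorescence outlier flag or 80% toxicity; inconclusive means no clear call, values can overlap the other calls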;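 further: spot-positive cell cutoff set from DMSO-treated cells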
HCT116 bCat-KO: beta-catenin-lacking colon tumor cell growth suppression. viability, % at 10 µM. HCT116 beta-catenin knockout viability, CellTiter-Glo, 60 h; active compounds read low. AID 818. actives 1.5% (n = 140,000);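 active means viability at or under a set limit, the compound median less 4 SD, cut at about 6% in these data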;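 further: 0% = Hyamine 1622 control at 20 µM and 100% = untreated cell control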
Insulin prom inh: TRM-6 insulin promoter activity inhibition | TRM-6 cells (human fetal islet line), insulin promoter-eGFP reporter, imaging; reporter expression induced with tamoxifen | inhibition, % at 2 µM | actives 0.9% (n = 130,000) | AID 1273;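 active means inhibition above the mean plus 3 SD, with well images judged a real hit on visual review, cut at about 60% in these data, passing the limit was not always enough; inconclusive means inhibition over the cutoff but images rejected on review; inactive means inhibition not above the cutoff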
The depositor's hits bear a star; i = inactive; ? = inconclusive; . = no result given; + = active, no number.

SMILES | Ins promoter up | Lmaj promast | HCT116 PTEN-null | Autophagy mod | HCT116 bCat-KO | Insulin prom inh
COc1cccc(-n2c(SCC(=O)NCc3ccco3)nnc2-c2c[nH]c3ccccc23)c1 | -0.01 | 98* | 86 | i | 89 | .
Cc1c(/C=N/Nc2ccc(F)cc2)c(O)n(C)c(=O)c1C#N | -0.16 | 60* | . | i | . | .
CCN(CC)CCCNC(=O)c1cc(-c2ccc(Cl)c(Cl)c2)on1 | -0.71 | 99* | 2.4* | i | 2.0* | .
COC(=O)c1ccccc1NC(=O)C/C(C)=N/NC(=O)CC#N | 2.5 | 1 | . | i | . | 71*
CCN(CC)c1ccc(/C=C2\NC(=O)NC2=O)cc1 | -0.42 | -1 | 66 | i | 64 | -21
COc1ccc(-n2cnnc2SCC(=O)NC2CCCc3ccccc32)cc1 (centres undefined) | 0.57 | 69* | 100 | i | 90 | 25
COc1ccccc1CNC(=O)CNCC1CCCO1 (centres undefined) | -0.58 | -8 | 94 | i | 102 | -48
O=C1c2ccccc2C(=O)N1CCC(c1ccc(F)cc1)c1ccco1 (centres undefined) | 1 | 20 | 84 | i | 79 | -56
Cc1c(Br)c([N+](=O)[O-])nn1CCCC(=O)N1CCN(c2ccccc2)CC1 | 0.89 | 70* | 100 | i | 95 | -22
Cc1nn(C)c(Oc2ccccc2)c1CCNC(=O)CC(C)C | 0.28 | -6 | . | i | . | .
CC1(C)Cc2ccccc2C(/C(=N/O)C(N)=O)=N1 | 0.81 | 61* | 104 | i | 91 | -41
Cc1ccc(S(=O)(=O)NCC(=O)OCC(=O)Nc2ccccc2OC(F)F)cc1 | -0.61 | -6 | 105 | i | 92 | .
COCc1cc(=O)[nH]c2cc(NC(=O)C3CC3)c(C)cc12 | -0.42 | -8 | 90 | i | 112 | -87
COc1ccc(O)c(-c2cc(-c3ccccc3[N+](=O)[O-])[nH]n2)c1 | -0.63 | 17 | 81 | i | 93 | -7
O=C(Cn1nnc(-c2ccncc2)n1)N1CCc2ccccc21 | 0.17 | -5 | 84 | i | 90 | -230
COc1ccc(CCN2C(=O)CC(Cc3ccc(Br)cc3)C2=O)cc1OC (centres undefined) | -0.44 | 56* | 70 | i | 69 | -26
COC(=O)/C=C1\SC(=Nc2ccc(Cl)c(Cl)c2)NC1=O | -0.71 | -2 | . | i | . | 27
Cc1ccc(C(=O)N/N=C\c2ccc(-c3ccc([N+](=O)[O-])cc3)o2)cn1 | -0.14 | . | . | . | . | .
CCn1c(SCC(=O)N2CCOCC2)nc2sc3c(c2c1=O)CCCC3 | 0.55 | 15 | 103 | i | 99 | .
OC(COCCOc1ccc(Br)cc1)CN1CCN(Cc2ccccc2)CC1 (centres undefined) | -0.37 | 85* | 19 | i | 18 | -38
CCN1/C(=C/c2sc(-c3ccccc3C)c[n+]2C)Sc2ccccc21 | . | 100* | . | i | . | -285
COc1ccc(-n2c3c(cc(C(=O)NCc4ccco4)c2=O)C(=O)CC(C)(C)C3)cc1 | -0.54 | 55* | . | i | . | .
CCc1ccc(NC(=O)Cn2c(=O)oc3cc(S(=O)(=O)N4CCOCC4)ccc32)cc1 | -0.02 | -10 | 91 | i | 94 | .
CN(/N=C/c1ccc(O)cc1O)c1nc(-c2ccccc2)cc(-c2ccccc2)n1 | 0.69 | 64* | 19 | i | 16 | -10
CSc1nc(N2CCOCC2)c2c3c(sc2n1)CCC3 | -0.48 | -2 | 99 | i | 93 | 31
SMILES | Ins promoter up | Lmaj promast | HCT116 PTEN-null | Autophagy mod | HCT116 bCat-KO | Insulin prom inh
CN(C)c1ccc(/C=C/C(=O)c2ccc3c(c2)OCCO3)cc1[N+](=O)[O-] | -0.02 | 92* | 11 | i | 9 | 33
COC(=O)c1ccc(-c2nc3cc(Cl)c(N)cc3s2)cc1 | 1.4 | -3 | 75 | i | 68 | -4
CCC(/C=C1\Sc2ccc(OC)cc2N1CC)=C\c1sc2ccc(OC)cc2[n+]1CCCS(=O)(=O)[O-] | -3.3 | 100* | . | i | . | -18
OCCC1CN(Cc2ccccc2O)CCN1CCc1ccccc1 (centres undefined) | -0.67 | 9 | . | i | . | .
Cc1cc(/C=N\NC(=O)CC(=O)NC2CCCCC2)c(C)n1-c1ccc(Cl)c(Cl)c1 | . | -5 | 86 | i | 92 | -36
CCOC(=O)c1c(NC(=S)Nc2ccccc2)sc2c1CCCCC2 | -0.27 | -8 | 87 | i | 90 | 0
CCOC(=O)c1oc2ccc(CNC3CCCCC3)c(Cl)c2c1C | -1.8 | 96* | 59 | i | 46 | 31
COc1cc(/C=N/NC(=O)CCN2CCN(c3ccccc3)CC2)cc(OC)c1OC | 0.78 | -4 | 95 | i | 92 | 3
Cc1cccn2c(Nc3ccccc3)c(-c3ccccn3)nc12 | -1.7 | 36 | . | i | . | .
NNc1ccc(S(=O)(=O)N2CCCCC2)cn1 | 0.15 | . | . | . | . | .
CCCN1C2=C(C(=O)CC(C)(C)C2)C(c2ccc(F)cc2)C2=C1c1ccccc1C2=O (centres undefined) | -0.36 | 72* | 76 | i | 78 | 7
COc1ccc(-c2cnnn2-c2ccc(NC(=O)/C=C/c3ccc(OC)c(OC)c3)cc2)cc1 | -0.81 | 30 | 76 | i | 98 | .
O=C(Nc1cccc(F)c1)N1CCCC(CNS(=O)(=O)Cc2ccccc2)C1 (centres undefined) | -0.38 | 92* | . | i | . | .
CC(C)COC(=O)C(C#N)c1nc2ccccc2nc1N1CCN(Cc2ccccc2)CC1 (centres undefined) | -0.62 | 42 | 65 | i | 70 | -25
CC(C)(C)c1[nH]nc2c1C(c1ccncc1)C(C#N)=C(N)O2 (centres undefined) | -0.06 | -2 | 99 | i | 93 | 26
COc1ccc(CCNC(=O)CCCN2C(=O)c3ccccc3C2=O)cc1OC | . | -4 | 95 | i | 100 | -62
CC(=O)N1CCc2cc(C(=O)CN3CCCN(Cc4ccc(F)cc4)C3)ccc21 | 0.02 | -2 | 90 | i | 88 | .
Cc1cc(N/N=C/c2ccccc2)nc(NCc2ccccc2)n1 | . | 88* | 50 | i | 52 | .
C=CCOC(=O)C(C#N)c1nc2ccccc2nc1N1CCN(Cc2ccccc2)CC1 (centres undefined) | -0.94 | 51* | 63 | i | 72 | -21
O=C(/C=C/c1cccs1)Nc1nccs1 | -0.42 | 0 | . | i | . | .
Cc1cc(N/N=C/c2ccc([N+](=O)[O-])o2)nc2ccccc12 | . | 83* | . | + | . | .
O=[N+]([O-])c1ccc(N/N=C/c2sc(N3CCOCC3)nc2-c2ccccc2)c(S(=O)(=O)Nc2ccccc2Cl)c1 | . | 70* | . | + | . | .
COc1cc(CN2CCN(CCc3ccccc3)C(CCO)C2)cc(OC)c1 (centres undefined) | -1 | 64* | . | i | . | .
Cc1cc2oc3c(c(=O)c2cc1C)C(c1cccc(Br)c1)N(Cc1ccco1)C3=O (centres undefined) | -1.1 | 28 | 1.4* | i | 1.8* | 29
COc1ccc2nc3oc(C(=O)NC4CCN(Cc5ccccc5)CC4)cc3cc2c1 | 0.45 | 100* | 40 | i | 40 | 55
CN1/C(=C/C=C(C#N)C#N)C(C)(C)c2ccccc21 | -0.1 | 0 | . | i | . | 45
CC(=O)N(CCCc1ccc(C(C)(C)C)cc1)CCCN(C)C | -2.3 | 99* | 89 | i | 86 | .
COc1ccccc1C(=O)Nc1ccc(CN2CCCCC2)cc1 | -0.68 | 8 | 84 | i | 78 | 5
CC(C)CCN1CCN(Cc2ccoc2)CC1CCO (centres undefined) | 0.39 | . | . | . | . | .
